# Cycloheximide cs = Cycloheximide Counterscreen for Small Molecule Inhibitors of Shiga Toxin; max response, %; actives 12% (n = 300,000); cell reporter, cycloheximide protein synthesis inhibition counterscreen; in the data active = max response mostly above about 13%, no sharp cut-off; inactive = mostly below about 14%; note: read at 38.3 µM for the half of the compounds with a filed dose; 0% is about no effect
# FBPA Giardia inh = qHTS Assay for Inhibitors of Fructose-1,6-bisphosphate Aldolase from Giardia Lamblia; purified Giardia FBPA; A8B2U2; actives 0.71% (n = 290,000); Potency, µM (top dose mostly 59.6 µM), for the others: at the highest dose activity, negative = inhibition, most hits filed as inhibitors; note: potency is the fitted concentration of half-maximal effect; % is set by controls: 0 for no effect and ±100 for the full control effect; nearly all actives have a fitted effect of over 55% in size
# Target sequence (A8B2U2 whole entry, looked up): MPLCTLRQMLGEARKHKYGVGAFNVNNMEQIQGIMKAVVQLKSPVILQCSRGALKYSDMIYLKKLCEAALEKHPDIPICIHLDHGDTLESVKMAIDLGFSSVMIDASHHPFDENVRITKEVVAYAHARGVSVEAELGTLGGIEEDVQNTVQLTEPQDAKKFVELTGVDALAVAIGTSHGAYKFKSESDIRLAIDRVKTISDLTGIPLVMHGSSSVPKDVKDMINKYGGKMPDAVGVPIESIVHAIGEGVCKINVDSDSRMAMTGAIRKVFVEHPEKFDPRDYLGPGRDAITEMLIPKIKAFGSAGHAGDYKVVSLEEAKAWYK
#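 Giardia FBPA (40 nM reagent) was preincubated 10 min at RT with compound (up to 57.5 uM final), then substrate plus GAPDH/TPI/NAD/arsenate coupling system with diaphorase/resazurin was added; resorufin fluorescence (525/598 nm) was read after 20 min.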
# LmPK inh = qHTS Assay for Inhibitors of Leishmania Mexicana Pyruvate Kinase (LmPK). AID 1721, 2009. Potency, µM (doses to about 57.5 µM), for the others: at the top dose activity change, negative = inhibition, most hits filed as inhibitors. Q27686. purified LmPK, Kinase-Glo ATP luminescence, 1 h. actives 0.37% (n = 290,000); note: potency is the fitted concentration of half-maximal effect; % is set by controls: 0 for no effect and ±100 for the full control effect
#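 Pyruvate kinase activity monitored as ATP production (luciferase luminescence). Conditions: 0.1 nM enzyme, 0.5 mM PEP, 0.1 mM ADP, 1 h, RT; normalized against uninhibited and no-enzyme wells.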
# Sm TGR block = qHTS Assay for the Inhibitors of Schistosoma Mansoni Peroxiredoxins; purified TGR, DTNB reduction, TNB absorbance 405 nm; AID 485364, 2010; actives 3% (n = 360,000); Potency, µM (doses to about 114 µM), without a hit: at the top dose activity change, negative = inhibition, hits mostly inhibitors; note: potency is the fitted concentration of half-maximal effect; % is set by controls: 0 for no effect and ±100 for the full control effect; nearly all actives have a fitted effect of over 60% in size
#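 Kinetic colorimetric format: TGR-catalysed, NADPH-driven DTNB reduction monitored via TNB absorbance. Enzyme dispensed at 20 nM; compound exposure 15 min at room temperature before reaction start.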
# Tb PYK inh = qHTS of Trypanosoma Brucei Inhibitors. pyruvate kinase (Trypanosoma brucei), Q57TT1. TbPYK enzyme, Kinase-Glo Plus ATP luminescence, 45 min. Potency, µM (doses to about 76.8 µM), without a hit: top-dose activity, negative = inhibition, hits mostly inhibitors. actives 0.12% (n = 410,000). AID 624173, 2012; note: potency is the fitted concentration of half-maximal effect; % is set by controls: 0 for no effect and ±100 for the full control effect; nearly all actives have a fitted effect of over 50% in size
#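 ADP (130 uM final) triggers the TbPYK reaction after compound addition; incubation is 45 min at room temperature. Kinase-Glo Plus is then added and luminescence imaged. Normalized data are fitted to concentration-effect curves.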
# Shiga inhibitor = A qHTS for Small Molecule Inhibitors of Shiga Toxin | Vero cells, Shiga toxin protein synthesis inhibition reporter | inhibition, % at 38.7 µM | actives 9.2% (n = 290,000); in the data active = inhibition mostly above about 28%, no sharp cut-off; inactive = mostly below about 43%; note: 0% is about no effect
# Starred values were filed as active, the others as inactive; ? = inconclusive; . = no result shown; [ ] = dose if it differs, or a comment. The full list was thinned out, with hits kept by preference. Unless noted, calls come from the whole dose curve; as a rule, active = well fitted curve in the direction sought with a large enough effect; inconclusive = small, poorly fitted or top-dose-only effect, or another doubt; inactive = no such curve, though single readings can be large; an effect the other way counts as inactive or inconclusive.
SMILES,Cycloheximide cs,FBPA Giardia inh,LmPK inh,Sm TGR block,Tb PYK inh,Shiga inhibitor
CCOC(=O)C1CCCN(C(=O)c2cc3ccccc3oc2=O)C1 (stereo not drawn),4.6,0.0%,1.6%,6.5%,-5.2%,13.6
Cc1cccc(N2CCN(C(=O)C3CCC(=O)N(Cc4ccccc4F)C3)CC2)c1C (stereo not drawn),15.0*,2.8%,-3.1%,-22.7%,-6.0%,9.3
CCc1ccc(NC(=O)Cn2ccn(-c3ccc(C)c(C)c3)c(=O)c2=O)cc1,.,.,.,5.7%,2.6%,.
CCC(=O)OC1(C)C(=O)C=C2C=C(c3ccsc3)OC=C2C1=O (stereo not drawn),-6.0,?,-6.0%,31.6µM*,-7.7%,4.3
CN(C(=O)c1ccccn1)c1nnc(-c2cnccn2)s1,39.9*,-0.4%,-3.2%,-0.5%,0.2%,90.8
Cc1cccc(NC(=O)CCN2CCN(c3ccccc3F)CC2)c1,.,.,.,-5.2%,-0.4%,.
Cc1cccc(OCC(=O)Nc2ccc(-c3nc4cc(C)ccc4o3)c(O)c2)c1,.,.,.,0.0%,-0.8%,.
Cc1ccc(NC(=O)CCc2c(C)nc3ncnn3c2C)cc1Cl,.,.,.,0.9%,-4.0%,.
O=C(c1cccc(S(=O)(=O)N2CCc3ccccc3C2)c1)N1CCN(c2ccccc2)CC1,-4.6,1.2%,5.0%,3.8%,-4.8%,2.5
O=c1ccc(-c2ccccc2)nn1Cc1ccccc1,.,.,.,.,-1.2%,.
CCc1nn(CC(=O)N(CC)Cc2ccccc2)c(=O)c2cc3occc3n12,.,.,.,-14.7%,-4.5%,.
Cc1cccc(NC(=S)NNC(=O)COc2ccc(Cl)cc2Cl)c1,-1.4,?,4.8%,-20.5%,4.4%,-6.9
N#CCCn1c(=O)c(-c2ccc(F)cc2)nc2cnc(Oc3ccccc3)nc21,.,6.7%,.,.,2.6%,.
COc1cc(NC(=O)c2c(C)oc3ncnc(N4CCCCC4)c23)cc(OC)c1,.,.,.,2.1%,3.6%,.
COc1ccc(-n2nc(C(=O)NCC(=O)NCCC3=CCCCC3)c3ccccc3c2=O)cc1,4.7,6.1%,6.1%,-1.3%,-3.3%,1.6
O=C(O)CC(NNC(=O)c1ccccc1)C(=O)Nc1cccc([N+](=O)[O-])c1 (stereo not drawn),23.4*,-12.8%,6.0%,1.8%,3.9%,72.1*
O=C(N/N=C/c1ccc(OC(F)F)cc1)C1=COCCO1,50.7*,-0.2%,?,5.5%,2.5%,77.9*
COc1ccc(C2=NO[C@@H]3C(=O)N(c4ccc(C)cc4C)C(=O)[C@H]23)cc1OC,-3.1,10.6%,0.0%,11.2µM*,-10.2%,9.0
CCC(=O)Nc1cc(-c2nc3cc(C)cc(C)c3o2)ccc1C,.,.,.,-1.0%,-8.9%,.
COc1ccccc1C(=O)Nc1ccnn1C1CCN(C(=O)c2ccoc2)CC1,.,.,.,.,1.9%,.
N#Cc1cc(-c2ccccc2)nn1-c1ccccc1,19.1,?,25.1µM*,0.631µM*,14.1µM*,16.0
CCCCNc1nccnc1-c1cccc(C=O)c1,.,.,.,.,-0.6%,.
CCOc1ccc(/C=N/NC(=O)c2ccccc2NC(=O)c2ccc(OC)cc2)cc1,60.3*,-3.1%,-13.1%,2.2%,-9.6%,45.4*
CC(=O)c1cccc(NC(=O)/C=C/c2ccc([N+](=O)[O-])s2)c1,32.9*,-3.0%,-3.7%,4.3%,-4.2%,95.9*
CC(=O)C[C@H](c1ccc([N+](=O)[O-])cc1)c1c(O)c2ccccc2oc1=O,.,-2.0%[21.7 µM],.,.,-3.0%[33.2 µM],.
SMILES,Cycloheximide cs,FBPA Giardia inh,LmPK inh,Sm TGR block,Tb PYK inh,Shiga inhibitor
O=C(CN1CCN(S(=O)(=O)c2cc(C(F)(F)F)ccc2Cl)CC1)N1CCc2ccccc2C1,.,.,.,39.8µM*,3.9%,.
CN(Cc1ccccc1)C(=O)c1cccc(NC(=O)c2nsc3ccccc23)c1,.,.,.,5.8%,-5.4%,.
Oc1ccc(Nc2nc(-c3ccccc3F)nc3ccccc23)cc1,-1.0,-9.1%,1.1%,0.0%,4.8%,-4.1
O=C1NC(=Nc2cccc(O)c2)S/C1=C\c1cccnc1,1.0,7.9%,3.8%,8.91µM*,4.9%,9.7
COc1cc(Cl)ccc1OCc1cc(C(=O)N2CCCCCC2)no1,32.2*,.,-10.8%,?,-9.7%,74.3*
COc1cccc(C(=O)Nc2cc3c(cc2C(C)=O)OCCO3)c1,-1.8,-2.9%,2.3%,-1.1%,0.8%,7.4
S=C(Nc1ccc(Br)cc1)NC1CCCC1,41.9*,3.4%,0.6%,-13.6%,-14.8%,62.6*
O=C(/C=C/c1cccs1)N1CCN(c2ccc(O)cc2)CC1,11.3,-24.1%,15.8µM*,1.9%,-9.6%,30.9
O=C(NCc1ccco1)c1cc(-c2ccc(F)cc2)on1,58.7*,15.6%,1.9%,-21.0%,1.1%,91.7*
CS(=O)(=O)c1oc(-c2ccc(F)cc2)nc1S(=O)(=O)c1ccc(Cl)cc1,.,.,.,0.708µM*,5.1%,.
COc1cccc(C(=O)Nc2ccc(C3CC3(Cl)Cl)cc2)c1 (stereo not drawn),28.2*,-17.4%,?,9.9%,-20.6%,84.7*
CC1(C)Cc2c(cnn2-c2ccccc2)C(NC(=O)CCCN2CCCC2=O)C1 (stereo not drawn),9.8,-3.5%,2.6%,-25.9%,0.2%,-7.2
CCN(c1cccc(C)c1)S(=O)(=O)c1cc(CN2C(=O)c3cccnc3C2=O)ccc1OC,19.2*,0.0%,-0.9%,-10.9%,0.0%,92.2*
NC(=O)c1ccccc1N/C=C/C(=O)c1ccco1,30.0*,-3.8%,?,?,-4.1%,68.8*
Clc1cc2nc(-c3cccnc3Cl)[nH]c2cc1Cl,29.4*,-11.8%,-1.4%,7.7%,-1.9%,105.4*
COc1cccc(N2CCN(C(=O)Cn3nc(C)n4c(cc5c(OC)cccc54)c3=O)CC2)c1,.,.,.,7.0%,-7.2%,.
COc1cc(S(=O)(=O)NCC(c2ccco2)N2CCCCC2)ccc1NC(C)=O (stereo not drawn),.,.,.,-11.6%,-3.2%,.
CC(=O)c1ccc(NC(=O)N2C3CCC2CC(O)(c2cccnc2)C3)cc1 (stereo not drawn),-1.1,8.1%,6.0%,0.6%,-6.6%,14.2
CCn1c(C(=O)N2CCCC(C(=O)NCCCOC)C2)cc2sccc21 (stereo not drawn),.,.,.,-2.4%,-0.7%,.
Cc1ccc(NC(=O)Nc2nnc(N(CC(C)C)CC(C)C)s2)cc1Cl,.,.,.,1.4%,-0.4%,.

# Source: PubChem BioAssay
